This is part of a sample that, as a whole, favours compounds with a hit. Of some 79,000 tested, about 15% had one in any assay. Activity calls are given as the source filed them. Cut-off read from the data, not from the text of the source: active = growth inhibition above about 70%; inactive = the rest.

This assay is described as follows: NCI Yeast Anticancer Drug Screen. Data for the bub3 strain (AID 167). The conditions noted are these: S. cerevisiae bub3 mutant strain, at 50.0 µM, stronger effect = higher value. A digest of the protocol:
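Part of a panel of yeast mutants defective in DNA damage repair or cell cycle regulation. Each strain is grown with compound, and inhibition is calculated relative to solvent-treated cultures.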
Regarding `COc1cccc(/C=N\c2nc(-c3ccccc3Cl)cs2)c1O`, the growth inhibition was 39.6% (inactive).

Take `COC(=O)C1CCC(=O)N1C(c1ccc(OC)cc1)c1ccc(OC)cc1` (stereo not given): the growth inhibition is 8.3% (inactive).

Regarding `O=C(Nc1ccc(Cl)c([N+](=O)[O-])c1)Oc1ccc2ccccc2c1`, the growth inhibition is 23.4% (inactive).

As to `COc1ccc(CCN=Cc2ccc(Cl)cc2)cc1OC`, the growth inhibition is -17.1% (inactive).

Take `C1CCC2(CC1)OCCS2`: the growth inhibition is -1.45% (inactive).

Regarding `Nc1ccc(O)c(C(=O)O)c1`, the growth inhibition was 1.35% (inactive).

In the case of `O=S(=O)(OCC1CC2CCC1CC2)c1ccc(Br)cc1` (stereo not given), the growth inhibition was 10.2% (inactive).

For `O=C(NC(CSSCC(NC(=O)OCc1ccccc1)C(=O)O)C(=O)O)OCc1ccccc1` (stereo not given), the growth inhibition is -33% (inactive).

For `CN(C)CC(N)C(=O)O` (stereo not given), the growth inhibition is -21.3% (inactive).

As to `COC(=O)c1oc([N+](=O)[O-])c(-c2ccccc2)c1-c1ccccc1`, the growth inhibition was 6.85% (inactive).

With `COC(=O)c1cc(C(=O)OC)cc([N+](=O)[O-])c1`, the growth inhibition is -38.5% (inactive).

Regarding `CS/C(=C\c1ccc2ccccc2[n+]1C)N1CCN(CCCO)CC1`, the growth inhibition was -7.4% (inactive).

For the compound `Cc1c(O)nc(N)[nH]c1=O`, the growth inhibition was -13.3% (inactive).

On to `CCCC(=O)c1ccc2c(c1)CCc1cc(O)ccc1-2`, for which the growth inhibition is 23.4% (inactive).

Take `C=CCC(O)CC=C`: the growth inhibition is 5.2% (inactive).

Consider `CCC(c1ccc(OC)cc1)c1cc2c(cc1OCCO)OCO2` (stereo not given), for which the growth inhibition was 58.1% (inactive).

Consider `C(#CCN1CCOCC1)CCCN1CCOCC1`, for which the growth inhibition is -15.2% (inactive).

In the case of `O=C1NC(N2CCCCC2)=N/C1=C\c1ccccc1`, the growth inhibition is -10.5% (inactive).

`CC(=O)C(C(=O)C(=O)Nc1cc(Cl)c(Cl)cc1Cl)c1csc(N)n1` (stereo not given): the growth inhibition is -2.5% (inactive).

Take `CCOC(=O)C(C=Nc1ccc(S(N)(=O)=O)cc1)C(=O)OCC`: the growth inhibition is -1.1% (inactive).

As to `O=C1CCCCCCCCCCC1Cc1cc(O)c(CC2CCCCCCCCCCC2=O)cc1O` (stereo not given), the growth inhibition is -5.8% (inactive).

As to `COc1ccc(Cc2c[nH]c3cc(OC)c(OC)cc23)cc1OC`, the growth inhibition is 10.1% (inactive).

As to `CC(C)(C)C(C)(C)CC(N)=O`, the growth inhibition is 10.9% (inactive).

Take `Cn1c(N)c(N=O)c(=O)n(C)c1=O`: the growth inhibition is -5.65% (inactive).

In the case of `O=C(COc1ccccc1Cl)N1N=C(c2ccccc2)CC1(O)c1ccccc1` (stereo not given), the growth inhibition is 19.6% (inactive).

For `O=[N+]([O-])c1cc(/C=N/NS(=O)(=O)c2ccc(F)cc2)c(O)c([N+](=O)[O-])c1`, the growth inhibition is 0.35% (inactive).

For the compound `Cc1ccc2nc[nH]c2c1`, the growth inhibition is 4.05% (inactive).

For `C=CCOc1ccc(N)c([N+](=O)[O-])c1`, the growth inhibition was 36.7% (inactive).

For the compound `COc1ccc(CCNC(=O)Cc2ccc(Cl)cc2)cc1OC`, the growth inhibition is -5.75% (inactive).

On to `CC1=CC(=O)/C(=C/n2c(=S)[nH]c3ccc([N+](=O)[O-])cc32)C(=O)O1`, for which the growth inhibition is 6.6% (inactive).

For `C[N+](C)(C)CCC(=O)N1C/C(=C\c2ccccc2)C(=O)/C(=C/c2ccccc2)C1`, the growth inhibition is -15.7% (inactive).

As for `OCCCCCCO`, the growth inhibition is 4.3% (inactive).

In the case of `CCN(CC)/[N+]([O-])=N/O`, the growth inhibition was 15.8% (inactive).

In the case of `CC(C)(O)c1cc2nc3ccccc3nc2n1CCO`, the growth inhibition is 4.25% (inactive).

Take `COC(CCCl)c1ccc(C)cc1` (stereo not given): the growth inhibition is -29.9% (inactive).

On to `Nc1ncnc2c(C3OC(CO)C(O)C3O)nsc12` (stereo not given), for which the growth inhibition is -32.1% (inactive).

For `CCN(C)c1nc(N(C)CC)c2nc(N(C)CC)nc(N(C)CC)c2n1`, the growth inhibition was -14.5% (inactive).

On to `CCCC(=O)Nc1cccc(Cl)c1`, for which the growth inhibition was -0.75% (inactive).

`OCCCc1ccccc1`: the growth inhibition was 3.25% (inactive).

For the compound `COc1cc(C(O)C2(c3ccc(O)c(OC)c3)NC(=O)NC2=O)ccc1O` (stereo not given), the growth inhibition was 35.2% (inactive).
